L3MBTL1 block – blocks human L3MBTL1 | AlphaScreen L3MBTL1–H3K9me1 peptide binding | Q9Y468 | 0.66% of 230,000 active | AID 485360 | Potency, µM (series often up to 57.1 µM), for the others: top-dose activity, negative = inhibition, most hits filed as inhibitors; note: % is set by controls: 0 for no effect and ±100 for the full control effect; nearly all actives have a fitted effect of over 60% in size
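L3MBTL1 (50 nM) pre-complexed 30 min with biotinylated H3(1-15)K9me1 peptide (75 nM), then compounds added for 30 min at room temperature; AlphaScreen streptavidin donor/nickel chelate acceptor beads (10 ug/mL final) read after 30 min dark incubation.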
Pol eta inh-1 – inhibitors of human DNA polymerase eta; Q9Y253; recombinant Pol eta, fluorescent DNA replication assay; Potency, µM (top dose mostly 114 µM), for inactives: at the highest dose activity change, negative = inhibition, most hits filed as inhibitors; 1.2% of 390,000 active; AID 588591; note: % is set by controls: 0 for no effect and ±100 for the full control effect
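Pol eta at 10 nM preincubated with compounds 15 min at room temperature; reaction started with fluorescent substrate (50 nM final) and read kinetically at 0 and 10 min.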
Pol kappa inh-1 – DNA polymerase kappa (human) inhibition. purified Pol kappa, fluorescent DNA synthesis assay, 10 min. Potency, µM (highest dose often 107 µM), inactives show at the top dose activity, negative = inhibition, usual class: inhibitors. 0.53% of 400,000 active. AID 588579; note: % is set by controls: 0 for no effect and ±100 for the full control effect
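Readout: fluorescence, taken kinetically at 0 and 10 min. Conditions: 10 nM Pol kappa, 15 min RT compound preincubation, 50 nM substrate final. Controls: enzyme-free buffer wells.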
POLI inh – inhibitors of human DNA polymerase iota; Pol iota fluorescent replication assay, 10 min; Potency, µM (series often up to 115 µM), without a hit: at the top dose activity, negative = inhibition, most hits filed as inhibitors; 1% of 390,000 active; AID 588590
Target sequence (Q9UNA4 whole entry, looked up): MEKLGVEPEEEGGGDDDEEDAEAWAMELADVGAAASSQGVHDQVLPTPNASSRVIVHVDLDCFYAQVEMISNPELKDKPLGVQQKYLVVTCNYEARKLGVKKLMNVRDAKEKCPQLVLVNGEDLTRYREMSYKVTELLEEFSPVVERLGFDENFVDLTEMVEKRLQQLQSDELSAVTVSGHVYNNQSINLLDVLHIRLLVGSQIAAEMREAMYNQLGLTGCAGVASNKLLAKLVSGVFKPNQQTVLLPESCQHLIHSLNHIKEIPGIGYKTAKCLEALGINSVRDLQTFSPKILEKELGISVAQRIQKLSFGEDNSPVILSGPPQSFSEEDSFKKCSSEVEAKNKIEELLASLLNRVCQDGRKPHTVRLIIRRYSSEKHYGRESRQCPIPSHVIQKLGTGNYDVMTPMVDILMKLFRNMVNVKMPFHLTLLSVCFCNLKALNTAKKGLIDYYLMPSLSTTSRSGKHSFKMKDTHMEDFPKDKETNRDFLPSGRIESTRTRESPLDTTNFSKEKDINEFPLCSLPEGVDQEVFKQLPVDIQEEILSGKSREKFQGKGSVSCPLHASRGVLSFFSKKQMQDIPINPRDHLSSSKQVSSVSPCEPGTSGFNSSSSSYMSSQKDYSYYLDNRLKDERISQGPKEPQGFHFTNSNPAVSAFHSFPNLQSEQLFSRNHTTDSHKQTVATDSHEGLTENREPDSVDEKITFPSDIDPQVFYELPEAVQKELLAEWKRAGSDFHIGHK
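Pol iota at 10 nM preincubated 15 min with compounds at room temperature; reaction started with fluorescent substrate, 50 nM final. Fluorescence read kinetically at 0 and 10 min; buffer-only wells as negative control.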
APE1 inh – blocks human APE1 abasic DNA cleavage; P27695; recombinant APE1, TAMRA/BHQ-2 abasic DNA cleavage fluorescence; Potency, µM (titrated, usually from 65.8 µM), inactives show top-dose activity change, negative = inhibition, hits mostly inhibitors; 0.35% of 350,000 active; AID 2517;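 note: plate controls were vehicle for no effect and reference inhibitor for full effect; nearly all actives have a fitted effect of over 55% in size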
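Enzyme (0.75 nM final) and test compound are incubated 15 min at room temperature before adding 50 nM quenched THF abasic-site duplex. Cleavage dequenches TAMRA, followed at 525/598 nm over three reads one minute apart.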
Pol beta inh – blocks human DNA polymerase beta activity | P06746 | Potency, µM (series often up to 114 µM), inactives show top-dose activity change, negative = inhibition, actives largely listed as inhibitors | 1.3% of 340,000 active | AID 485314 | Pol beta primer extension/strand displacement, fluorescence kinetic; note: % is set by controls: 0 for no effect and ±100 for the full control effect
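Curves were derived by four-parameter Hill fits of normalized qHTS data. The kinetic fluorescent primer-extension read was taken at 0 and 10 min after 50 nM substrate, following a 15 min room-temperature preincubation of 10 nM enzyme with compounds.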
PGK validate – validation of Trypanosoma brucei phosphoglycerate kinase inhibitors | shares compounds with Pol kappa inh-1 | TbPGK coupled GAPDH assay, Kinase-Glo luminescence | Potency, µM (top dose mostly 57.5 µM), without a hit: at the top dose activity change, negative = inhibition, usual class: inhibitors | 79% of 500 active | AID 686980; note: % is set by controls: 0 for no effect and ±100 for the full control effect; nearly all actives have a fitted effect of over 65% in size
Pol iota confirm – Confirm cherry-picked inhibitors of human polymerase iota | shares compounds with Pol kappa inh-1 | Pol iota primer extension, TAMRA/BHQ fluorescence | Potency, µM, usual class: inhibitors | 77% of 1,500 active
Pol kappa inh-2 – confirmation of human DNA polymerase kappa inhibitors; shares compounds with Pol eta inh-1; purified Pol-kappa, fluorescent strand-displacement substrate; Potency, µM, most hits filed as inhibitors; 76% of 920 active
Pol eta inh-2 – Pol eta (human) inhibition, cherry-pick confirmation | shares compounds with Pol eta inh-1 | Pol eta primer extension, TAMRA/BHQ fluorescence, 10 min | Potency, µM, most hits filed as inhibitors | 64% of 2,600 active
Active calls of the source: *; ? = inconclusive; · = no result shown; [ ] = remark or other dose. In the library only some 2.5% were active in any assay of this set; here they are far more common. Calls come from the whole dose curve; as a rule, active = well fitted curve in the direction sought with a large enough effect; inconclusive = small, poorly fitted or top-dose-only effect, or another doubt; inactive = no such curve, though single readings can be large; an effect the other way counts as inactive or inconclusive. Potency is the fitted concentration of half-maximal effect.

SMILES	L3MBTL1 block	Pol eta inh-1	Pol kappa inh-1	POLI inh	APE1 inh	Pol beta inh	Pol iota confirm	Pol kappa inh-2	Pol eta inh-2	others
CS(=O)(=O)N1CCN(c2ccc([N+](=O)[O-])c(NCc3ccccc3)c2)CC1	-5%	-12%	-3%	-2%	-1%	5%	·	·	·
O=C(N/N=C/c1ccc(O)c(O)c1)N/N=C/c1ccc(O)c(O)c1	·	0.71µM*	0.79µM*	0.89µM*	-95%	0.32µM*	3*	2.1*	6*	PGK validate=1.2µM*
COc1cc(/C=C2\SC(=O)N(CC(=O)Nc3ccc(C)cc3)C2=O)cc(Cl)c1OCC(=O)O	?	?	?	20µM*	5.3µM*	50µM*	4.2*	·	?	PGK validate=5.8µM*
CCn1c(SC(C)C(=O)NCc2ccco2)nnc1-c1ccccc1 (stereo not drawn)	·	·	-99%	?	·	·	·	·	·
Fc1ccc(/C=C/c2ccc3ccccc3n2)cc1	·	·	?	-4%	·	·	·	·	·
CCOC(=O)C1=C(C)N=c2s/c(=C/c3ccc(OCC(=O)O)c(OC)c3)c(=O)n2C1c1ccc(Cl)cc1 (stereo not drawn)	·	20µM*	?	10µM*	·	·	15*	7.5*	34*	PGK validate=10µM*
O=C1C(=C(I)I)c2ccccc2-c2ccccc21	·	22µM*	-9%	?	·	·	21*	·	24*
Cc1ccc2c3c(cccc13)-c1ccccc1C2=O	15%	-8%	2%	-5%	-9%	-8%	·	·	·
CCN(CC)/[N+]([O-])=N/OCOC(=O)c1ccccc1OC(C)=O	·	·	11%	-13%	·	·	·	·	·
O=C(O)CSc1cc(NS(=O)(=O)c2ccc(Br)cc2)c2ccccc2c1O	·	35µM*	89µM*	7.1µM*	2%	89µM*	?	?	?
COc1ccc2[nH]c(=O)c(-c3noc(-c4ccccc4)n3)cc2c1	-10%	?	2%	?	10%	-49%	42*	·	67*
CCn1nc(-c2ccc(C)cc2)nc2c(=O)n(C)c(=O)nc1-2	·	·	-18%	-93%	·	·	2.4*	·	1.7*
Cc1cnc(CNc2ncnc3ccc(-c4cccc(C#N)c4)cc23)cn1	·	·	?	·	-2%	·	·	·	·
O=C(O)c1ccc(-c2ccc(/C=c3/sc4nc5ccccc5n4c3=O)o2)cc1Cl	·	1.6µM*	10µM*	3.2µM*	9.5µM*	4µM*	15*	3*	6*	PGK validate=12µM*
O=C1C(=Cc2ccco2)CCC1=Cc1ccco1	·	0.79µM*	5µM*	?	·	·	3*	2.7*	5.4*	PGK validate=18µM*
CCCCn1c(N)c(N(CCOC)C(=O)c2cc(-c3ccco3)nc3ccccc23)c(=O)[nH]c1=O	?	11µM*	89µM*	20µM*	?	·	?	·	?
O=C(Nc1ccc(S(=O)(=O)Nc2ncccn2)cc1)c1cccc(Cl)c1	·	-18%	-16%[60.1 µM]	20%	·	-10%	·	·	·
O=C(CSc1ccc(F)cc1)Nc1ccc2c(c1)C(=O)NC2=O	·	-2%	16%	40%	-3%	5%	·	·	·
C#CCOCCOCCOCCNc1nc(N2CCN(C(=O)CCCCCCCCCCNC(=O)Cn3cc(C[C@@H](C)O)nn3)CC2)nc(N2CCN(C(=O)CCCCCCCCCCNC(=O)[C@H](CCCCN)n3cc(C[C@@H](C)CC)nn3)CC2)n1	0%	?	-2%	?	17%	·	·	·	·
COc1ccc(Br)cc1CNC(=O)CN1C(=O)c2cccnc2Oc2ccc(C)cc21	·	?	-16%	?	·	33%	?	·	·
Cc1cc(N2CCOCC2)ccc1/C=C1/SC(=O)NC1=O	·	9%	-14%	11%	2%	0%	·	·	·
COC(=O)c1sc(NC(=O)CN2CCN(c3cccc(Cl)c3)CC2)c(C(=O)OC)c1C	·	-22%	1%	34%	·	·	·	·	·
CCCCN(CCCC)CCNC(=O)c1cn(C)c2ccc(S(=O)(=O)N(C)C3CCCCC3)cc2c1=O	·	-9%	8%	12%	-16%	2%	·	·	·
O=C(Nc1sc2c(c1C(=O)O)CCCC2)c1cccs1	-8%	?	-8%	?	0%	?	·	·	·
COc1ccc(/C=N/Nc2nncc3ccccc23)cc1	-6%	5%	-7%	-17%	-4%	-4%	·	·	·	PGK validate=18µM*
SMILES	L3MBTL1 block	Pol eta inh-1	Pol kappa inh-1	POLI inh	APE1 inh	Pol beta inh	Pol iota confirm	Pol kappa inh-2	Pol eta inh-2	others
O=C(O)c1cccc(-n2cccc2/C=C2/SC(=O)N(CC(=O)N3CCCC3)C2=O)c1	·	5µM*	?	7.9µM*	13µM*	10µM*	30*	9.5*	24*
COc1ccc(NC(=O)/C=C/c2cc(Br)ccc2OC)cc1	-8%	-2%	-14%	-9%	8%	40%	·	·	·
Cc1nc2cc(-c3ccccc3)sc2c(=O)n1N	·	4%	-5%	38%	-3%	11%	·	·	·	PGK validate=8.2µM*
O=C(c1ccc2c3n(nc2c1)-c1ccccc1CO3)N1CCCCC1	·	-7%	6%	36%	2%	5%	·	·	·	PGK validate=9.2µM*
Cc1ccc(Nc2c(-c3ccc(C)s3)nc3cccc(C)n23)cc1	·	·	-4%	45%	·	·	·	·	·
O=C(OCc1cc(=O)n2nc(-c3cccs3)sc2n1)c1ccc(F)cc1	·	?	-39%	?	·	11µM*	?	·	·

Source: PubChem BioAssay (National Center for Advancing Translational Sciences (NCATS))
